Outcome and AC50 data for 35 molecules are collected here from PubChem BioAssay (EPA / NIEHS).

Broadly, the AC50 is the concentration at which the activity in the assay is half-maximal.

Records with an inconclusive call do not appear. Activity calls are given as the source filed them. The calls were made as follows: active = hit-call score of the fitted dose curve at least 0.9, where 1 is the maximum; inconclusive = response in the unintended direction; inactive = score below 0.9.

Sequence of human Rho Associated Coiled-coil Containing Protein Kinase 1 (ROCK1), ROCK1 (gene 6093) (Q13464 whole entry, looked up): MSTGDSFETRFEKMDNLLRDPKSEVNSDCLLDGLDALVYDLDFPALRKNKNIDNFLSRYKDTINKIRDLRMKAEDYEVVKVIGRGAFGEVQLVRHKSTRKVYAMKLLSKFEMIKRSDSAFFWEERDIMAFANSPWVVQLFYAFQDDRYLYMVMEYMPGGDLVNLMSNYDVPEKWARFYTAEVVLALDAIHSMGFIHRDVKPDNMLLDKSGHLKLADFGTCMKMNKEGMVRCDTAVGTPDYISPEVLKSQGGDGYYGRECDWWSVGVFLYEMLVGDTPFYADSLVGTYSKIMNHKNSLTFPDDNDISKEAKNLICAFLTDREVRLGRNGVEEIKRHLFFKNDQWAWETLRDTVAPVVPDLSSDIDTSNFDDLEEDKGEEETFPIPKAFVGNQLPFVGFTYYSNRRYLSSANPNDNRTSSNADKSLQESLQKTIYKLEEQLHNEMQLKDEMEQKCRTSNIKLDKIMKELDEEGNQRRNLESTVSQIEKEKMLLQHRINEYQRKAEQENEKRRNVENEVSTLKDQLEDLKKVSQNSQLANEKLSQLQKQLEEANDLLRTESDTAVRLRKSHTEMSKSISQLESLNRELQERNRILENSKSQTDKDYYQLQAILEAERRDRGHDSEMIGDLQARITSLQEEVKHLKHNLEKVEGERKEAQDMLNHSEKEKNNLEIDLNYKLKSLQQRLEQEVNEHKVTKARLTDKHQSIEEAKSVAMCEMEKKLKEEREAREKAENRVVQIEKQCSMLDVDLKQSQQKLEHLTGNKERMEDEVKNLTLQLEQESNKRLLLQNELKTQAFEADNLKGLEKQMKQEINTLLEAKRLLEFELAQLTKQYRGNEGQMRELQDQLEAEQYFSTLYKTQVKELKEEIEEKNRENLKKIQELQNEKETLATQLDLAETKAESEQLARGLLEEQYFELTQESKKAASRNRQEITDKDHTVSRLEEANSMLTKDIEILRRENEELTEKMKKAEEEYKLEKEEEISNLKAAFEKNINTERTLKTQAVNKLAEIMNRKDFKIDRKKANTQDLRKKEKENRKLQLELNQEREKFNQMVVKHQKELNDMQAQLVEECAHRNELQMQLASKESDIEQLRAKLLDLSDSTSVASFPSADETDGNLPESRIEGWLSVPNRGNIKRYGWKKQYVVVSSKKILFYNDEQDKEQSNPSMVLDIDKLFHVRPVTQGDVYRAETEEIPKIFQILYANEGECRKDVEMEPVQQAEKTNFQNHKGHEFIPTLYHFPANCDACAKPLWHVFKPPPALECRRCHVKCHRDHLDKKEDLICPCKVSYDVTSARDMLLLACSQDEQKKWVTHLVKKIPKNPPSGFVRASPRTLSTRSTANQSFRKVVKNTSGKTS
Sequence of human Sirtuin 1 (SIRT1), SIRT1 (gene 23411) (Q96EB6 whole entry, looked up): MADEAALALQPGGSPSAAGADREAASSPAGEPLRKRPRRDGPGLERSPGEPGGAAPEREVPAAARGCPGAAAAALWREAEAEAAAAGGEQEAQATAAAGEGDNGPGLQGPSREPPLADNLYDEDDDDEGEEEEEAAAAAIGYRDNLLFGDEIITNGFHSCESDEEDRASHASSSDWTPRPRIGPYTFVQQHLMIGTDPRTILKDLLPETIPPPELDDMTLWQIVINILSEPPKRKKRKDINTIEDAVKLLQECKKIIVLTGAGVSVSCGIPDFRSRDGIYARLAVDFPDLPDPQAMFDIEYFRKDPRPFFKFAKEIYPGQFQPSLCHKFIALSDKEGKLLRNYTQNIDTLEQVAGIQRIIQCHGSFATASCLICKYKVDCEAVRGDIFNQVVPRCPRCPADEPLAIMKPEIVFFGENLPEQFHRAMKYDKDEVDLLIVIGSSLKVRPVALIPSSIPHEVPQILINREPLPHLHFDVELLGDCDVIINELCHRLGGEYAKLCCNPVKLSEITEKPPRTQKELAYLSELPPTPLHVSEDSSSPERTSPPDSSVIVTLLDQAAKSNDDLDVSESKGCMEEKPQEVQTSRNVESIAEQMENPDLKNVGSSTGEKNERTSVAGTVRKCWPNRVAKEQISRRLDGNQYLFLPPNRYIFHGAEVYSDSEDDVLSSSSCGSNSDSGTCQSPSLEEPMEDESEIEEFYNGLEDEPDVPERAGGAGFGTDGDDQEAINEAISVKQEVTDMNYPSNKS
Sequence of human SRC Proto-Oncogene, Non-receptor Tyrosine Kinase (SRC), SRC (gene 6714) (P12931 whole entry, looked up): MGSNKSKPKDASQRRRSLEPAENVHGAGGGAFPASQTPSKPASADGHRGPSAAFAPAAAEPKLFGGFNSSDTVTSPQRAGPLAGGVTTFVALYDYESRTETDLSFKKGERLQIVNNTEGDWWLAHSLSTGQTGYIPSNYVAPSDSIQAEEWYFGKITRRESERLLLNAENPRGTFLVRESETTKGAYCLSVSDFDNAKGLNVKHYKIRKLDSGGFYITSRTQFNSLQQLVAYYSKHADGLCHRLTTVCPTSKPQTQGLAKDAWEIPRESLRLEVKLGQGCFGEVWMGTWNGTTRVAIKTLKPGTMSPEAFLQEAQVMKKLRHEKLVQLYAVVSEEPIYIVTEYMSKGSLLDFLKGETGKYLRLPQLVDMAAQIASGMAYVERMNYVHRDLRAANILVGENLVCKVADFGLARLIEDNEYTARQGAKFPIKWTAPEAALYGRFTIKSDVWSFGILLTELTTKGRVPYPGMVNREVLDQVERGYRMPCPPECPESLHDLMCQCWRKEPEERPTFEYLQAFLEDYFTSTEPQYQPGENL
Sequence of human Vascular Endothelial Growth Factor Receptor 1 (VEGFR1), FLT1 (gene 2321) (P17948 whole entry, looked up): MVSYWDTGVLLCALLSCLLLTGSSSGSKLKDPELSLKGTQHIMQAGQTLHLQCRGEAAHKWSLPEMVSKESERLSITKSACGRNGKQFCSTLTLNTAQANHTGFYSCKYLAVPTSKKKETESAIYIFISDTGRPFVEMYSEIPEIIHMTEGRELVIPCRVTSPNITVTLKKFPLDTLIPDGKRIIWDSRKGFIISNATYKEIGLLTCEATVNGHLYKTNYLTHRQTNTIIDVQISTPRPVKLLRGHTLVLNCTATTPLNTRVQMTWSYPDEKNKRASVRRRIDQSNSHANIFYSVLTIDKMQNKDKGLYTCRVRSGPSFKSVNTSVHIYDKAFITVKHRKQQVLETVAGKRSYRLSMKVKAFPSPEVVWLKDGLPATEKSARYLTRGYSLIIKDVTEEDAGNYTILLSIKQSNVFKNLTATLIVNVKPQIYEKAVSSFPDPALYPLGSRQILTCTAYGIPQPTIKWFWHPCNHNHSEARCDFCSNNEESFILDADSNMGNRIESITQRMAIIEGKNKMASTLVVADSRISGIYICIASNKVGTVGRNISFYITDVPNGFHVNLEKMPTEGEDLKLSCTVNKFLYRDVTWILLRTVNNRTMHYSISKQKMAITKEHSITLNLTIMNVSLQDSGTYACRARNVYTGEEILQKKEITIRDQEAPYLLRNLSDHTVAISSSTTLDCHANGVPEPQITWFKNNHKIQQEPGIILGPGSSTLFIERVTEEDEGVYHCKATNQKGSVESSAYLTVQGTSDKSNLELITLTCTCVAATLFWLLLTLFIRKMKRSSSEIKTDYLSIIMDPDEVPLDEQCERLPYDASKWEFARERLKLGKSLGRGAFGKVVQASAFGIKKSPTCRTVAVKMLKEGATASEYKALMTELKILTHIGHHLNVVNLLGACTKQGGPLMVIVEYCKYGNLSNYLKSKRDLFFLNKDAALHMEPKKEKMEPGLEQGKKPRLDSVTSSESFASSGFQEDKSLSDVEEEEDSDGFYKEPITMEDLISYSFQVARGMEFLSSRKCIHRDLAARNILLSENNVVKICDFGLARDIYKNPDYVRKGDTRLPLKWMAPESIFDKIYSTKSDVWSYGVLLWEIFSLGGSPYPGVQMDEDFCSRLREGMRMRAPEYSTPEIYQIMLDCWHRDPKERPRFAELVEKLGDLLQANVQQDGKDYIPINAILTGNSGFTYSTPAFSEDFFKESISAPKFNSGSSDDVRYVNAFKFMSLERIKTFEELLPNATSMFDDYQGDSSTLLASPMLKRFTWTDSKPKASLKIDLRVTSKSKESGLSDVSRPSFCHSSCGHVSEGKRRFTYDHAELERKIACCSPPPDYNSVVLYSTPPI
Sequence of rabbit Imidazoline 2 Central (I2C), CKB (gene 100009085) (P00567 whole entry, looked up): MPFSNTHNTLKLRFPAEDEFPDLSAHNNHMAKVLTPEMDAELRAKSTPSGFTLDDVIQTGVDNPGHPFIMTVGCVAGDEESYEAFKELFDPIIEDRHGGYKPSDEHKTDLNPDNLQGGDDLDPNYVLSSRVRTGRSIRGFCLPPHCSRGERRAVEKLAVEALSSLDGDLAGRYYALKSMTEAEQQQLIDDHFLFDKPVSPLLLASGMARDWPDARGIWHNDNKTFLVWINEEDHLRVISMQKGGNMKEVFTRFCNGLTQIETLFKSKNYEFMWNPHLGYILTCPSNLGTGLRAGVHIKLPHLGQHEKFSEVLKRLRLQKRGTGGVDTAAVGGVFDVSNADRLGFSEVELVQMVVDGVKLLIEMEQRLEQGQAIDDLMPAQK

For the first assay, the target named is human Protein Tyrosine Phosphatase Receptor Type F (PTPRF), PTPRF (gene 5792) (UniProt P10586). Put plainly: NVS_ENZ_hPTPRF: NovaScreen (NVS) Enzymatic Assay for human Protein Tyrosine Phosphatase Receptor Type F (PTPRF) (AID 2283213). Put shortly:
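Cell-free fluorescence enzyme assay with recombinant protein and substrate; product separated by electrophoretic mobility shift. Read 1 h after dosing, single 25 uM duplicate screen, then concentration-response up to 50 uM; loss of signal vs DMSO.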
Take `CCc1c(C(=O)NN2CCCCC2)nn(-c2ccc(Cl)cc2Cl)c1-c1ccc(Br)cc1`: the outcome was inactive. Still for that read-out and setting: in the case of `O=C(OCCCCCOC(=O)c1ccccc1)c1ccccc1` it was “inactive”; in that of `CC(C)c1ccc(C(=O)N=C(N)N)cc1S(C)(=O)=O`, “inactive”.

A further assay addresses human Rho Associated Coiled-coil Containing Protein Kinase 1 (ROCK1), ROCK1 (gene 6093) (UniProt Q13464). Put plainly: NVS_ENZ_hROCK1: NovaScreen (NVS) Enzymatic Assay for human Rho Associated Coiled-coil Containing Protein Kinase 1 (ROCK1) (AID 2283214). Put shortly: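 Cell-free recombinant human ROCK1 activity assay; fluorescent substrate and product separated by electrophoretic mobility shift, read 1 h after dosing. Screened in duplicate at 25 uM; loss of signal versus DMSO baseline scored as inhibition.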
On to `Cc1ccc(C)c(O)c1C`, for which the molecule was classed as inactive. Same read-out and setting: the same measure for `Cc1nc(C)nc(N2C[C@@H](C)N(c3ccnc([C@@H](C)O)n3)[C@@H](C)C2)n1`: “inactive”; for `CC(=O)OCCOCCOCCOC(C)=O`: “inactive”; for `Cc1cccc([N+](=O)[O-])c1C`: “inactive”. `CCCCCCCCCCCCCCCCCC(=O)O`: the molecule was called inactive.

The target in a further assay is human Sirtuin 2 (SIRT2), SIRT2 (gene 22933) (UniProt Q8IXJ6). Put plainly: NVS_ENZ_hSIRT2: NovaScreen (NVS) Enzymatic Assay for human Sirtuin 2 (SIRT2) (AID 2283217). As for the experimental part: NVS_ENZ_hSIRT2 is a biochemical, single-readout assay that uses extracted gene-proteins in a cell-free assay. Measurements were taken 1 hour after chemical dosing in a 384-well plate.NVS_ENZ_hSIRT2 is one of one assay component(s) measured or calculated from the NVS_ENZ_hSIRT2 assay. It is designed to make measurements of enzyme activity, a form of enzyme reporter, as detected with fluorescence intensity signals by Fluorescence and electrophoretic mobility shift technology.Data from the assay component NVS_ENZ_hSIRT2 was analyzed into 1 assay endpoint. This assay endpoint, NVS_ENZ_hSIRT2, was analyzed in the positive analysis fitting direction relative to DMSO as the negative control and baseline of activity. Using a type of enzyme reporter, loss-of-signal activity can be used to understand changes in the enzymatic activity as they relate to the gene SIRT2. Furthermore, this assay endpoint can be referred to as a primary readout, because this assay has produced multiple assay endpoints where this one serves a enzymatic activity function. To generalize the intended target to other relatable targets, this assay endpoint is annotated to the hydrolase intended target family, where the subfamily is protein deacetylase.
Sequence of human Sirtuin 2 (SIRT2), SIRT2 (gene 22933) (Q8IXJ6 whole entry, looked up): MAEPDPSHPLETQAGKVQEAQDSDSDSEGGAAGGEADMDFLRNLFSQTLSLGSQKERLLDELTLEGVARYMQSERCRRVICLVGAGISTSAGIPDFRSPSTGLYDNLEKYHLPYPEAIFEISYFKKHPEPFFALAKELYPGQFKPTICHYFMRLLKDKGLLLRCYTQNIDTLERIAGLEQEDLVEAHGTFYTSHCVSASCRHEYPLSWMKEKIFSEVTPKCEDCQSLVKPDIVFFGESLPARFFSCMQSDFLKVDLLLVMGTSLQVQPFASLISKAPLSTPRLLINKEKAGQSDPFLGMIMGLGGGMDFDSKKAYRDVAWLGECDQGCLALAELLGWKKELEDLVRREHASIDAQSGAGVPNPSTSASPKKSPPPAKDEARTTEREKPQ
Binding assays used specific radioligands (tritiated, iodinated) with non-radioactive competitive displacement ligands in agonist or antagonist protocols (as indicated) and various reference compounds and inhibitors to titrate specific binding to receptors and transporters. Most enzyme assays (CYPs, kinases, phosphatases, proteases, HDACs) used recombinant protein and specific substrates (fluorescence mostly, some colorimetric and radioactive) and inhibitors, followed by a biochemical separation of substrate and product. All assays for the biochemical HTS were initially run in duplicate at a single concentration (10 uM for CYP450 assays and 25 uM for all others). […]
With `Cc1nc(-c2ccc3c(c2)CCN(CCC2CCC(NC(=O)/C=C/c4ccc(F)cc4)CC2)CC3)no1` (stereo not drawn), the molecule was classed as inactive. Same read-out and setting: the same measure for `C=CCOC(=O)c1ccccc1C(=O)OCC=C`: “inactive”; for `CC(C)c1ccc(C(=O)N=C(N)N)cc1S(C)(=O)=O`: “inactive”.

The target of another assay is human Sirtuin 1 (SIRT1), SIRT1 (gene 23411) (UniProt Q96EB6). Put plainly: NVS_ENZ_hSIRT1: NovaScreen (NVS) Enzymatic Assay for human Sirtuin 1 (SIRT1) (AID 2283219). In a few lines:
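Cell-free recombinant SIRT1 with a fluorescent substrate; substrate and product separated by electrophoretic mobility shift and read by fluorescence intensity, 1 h after dosing. Primary screen at 25 uM in duplicate; hits re-run in concentration-response up to 50 uM, relative to DMSO.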
Regarding `Cc1nc(-c2ccc3c(c2)CCN(CCC2CCC(NC(=O)/C=C/c4ccc(F)cc4)CC2)CC3)no1` (stereo not drawn), the call was inactive. For `Cc1c(C(=O)O)c(O)cc2c1C(=O)c1c(O)c([C@@H]3O[C@H](CO)[C@@H](O)[C@H](O)[C@H]3O)c(O)c(O)c1C2=O`, the outcome was inactive. The same measure, in the same setting: in the case of `c1cc(-c2ccncc2)ccn1` it was “inactive”; in that of `CC1=C(/C=C/C(C)=C/C=C/C(C)=C/CO)C(C)(C)CCC1`, “inactive”.

Take `Cc1cc(NC(=O)C(=O)O)cc(C)c1Oc1ccc(O)c2c1CCC2`: the AC50 is 25 µM (active). Regarding `NCC1(Cc2noc(=O)[nH]2)CCCCC1`, the result was inactive.

Consider `Cc1cccc([N+](=O)[O-])c1C`, for which the call was inactive. On the same count and under the same terms, in the case of `Cc1cccc(Nc2cc(Cl)nc(SCC(=O)O)n2)c1C` it was “inactive”. Still for that read-out and setting: the same measure for `CCCCCCCC=O`: “inactive”. For `NCCO`, the outcome was inactive. Still for that read-out and setting: in the case of `O=C(OCCCCCOC(=O)c1ccccc1)c1ccccc1` it was “inactive”; in that of `Cc1ccc(C(C)C)c(O)c1`, “inactive”; in that of `CC(=O)C(C)=CC1C(C)=CCCC1(C)C` (stereo not drawn), “inactive”.

The next assay addresses human Sirtuin 3 (SIRT3), SIRT3 (gene 23410) (UniProt Q9NTG7). Put plainly: NVS_ENZ_hSIRT3: NovaScreen (NVS) Enzymatic Assay for human Sirtuin 3 (SIRT3) (AID 2283222). Put shortly: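 Cell-free enzyme assay with recombinant protein and fluorescent substrate, product separated by electrophoretic mobility shift; read 1 hour after dosing. Screened in duplicate at 25 uM, then singleton concentration-response up to 50 uM; loss of signal versus DMSO.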
`Cc1nc(-c2ccc3c(c2)CCN(CCC2CCC(NC(=O)/C=C/c4ccc(F)cc4)CC2)CC3)no1` (stereo not drawn): the result was inactive. `COc1cc(-c2nc(NC(=O)c3cc4cc(C)cc(C)c4n3CC(=O)O)sc2CCC2CCCCC2)c(OC)cc1Cl`: the AC50 is 30.3 µM (active). In the case of `Cc1cccc(Nc2cc(Cl)nc(SCC(=O)O)n2)c1C`, the outcome was inactive. On the same count and under the same terms, the same measure for `CC1(C)CC(N=C=O)CC(C)(CN=C=O)C1` (stereo not drawn): “inactive”; for `CC(C)c1ccc(C(=O)N=C(N)N)cc1S(C)(=O)=O`: “inactive”.

In a further assay the target is human SRC Proto-Oncogene, Non-receptor Tyrosine Kinase (SRC), SRC (gene 6714) (UniProt P12931). Put plainly: NVS_ENZ_hSRC: NovaScreen (NVS) Enzymatic Assay for human SRC Proto-Oncogene, Non-receptor Tyrosine Kinase (SRC) (AID 2283223). In a few lines:
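Cell-free kinase activity assay with fluorescent substrate, product separated by electrophoretic mobility shift, read 1 h after dosing. Duplicate single point at 25 uM, then concentration-response up to 50 uM; loss of signal versus DMSO.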
For `Cc1oc(-c2ccccc2)nc1CCOc1cccc2c1ccn2CCC(=O)O`, the outcome was inactive.

`CCCc1cc(=O)[nH]c(=S)[nH]1`: the molecule was called inactive. `CC1(C)NC(=O)NC1=O`: the result was inactive.

Regarding `NCCO`, the result was inactive. Still for that read-out and setting: the same measure for `O=C(OCCCCCOC(=O)c1ccccc1)c1ccccc1`: “inactive”.

The target in the next assay is human Vascular Endothelial Growth Factor Receptor 1 (VEGFR1), FLT1 (gene 2321) (UniProt P17948). Put plainly: NVS_ENZ_hVEGFR1: NovaScreen (NVS) Enzymatic Assay for human Vascular Endothelial Growth Factor Receptor 1 (VEGFR1) (AID 2283226). Put shortly:
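Cell-free assay of recombinant human VEGFR1 kinase with substrate, measured 1 h after dosing; fluorescence with electrophoretic mobility-shift separation of substrate and product, referenced to DMSO; primary screen at 25 uM in duplicate, actives then run in concentration series.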
With `Cc1oc(-c2ccccc2)nc1CCOc1cccc2c1ccn2CCC(=O)O`, the molecule was classed as inactive.

For `CC1=C(/C=C/C(C)=C/C=C/C(C)=C/CO)C(C)(C)CCC1`, the outcome was inactive. Still for that read-out and setting: in the case of `CCCCCCCCCCC` it was “inactive”; in that of `CCCCc1ccc2c(n1)[C@@H](c1ccc(OC)cc1C[C@H](C)C(=O)O)[C@H](C(=O)O)[C@H]2c1ccc2c(c1)OCO2`, “inactive”. Still for that read-out and setting: the same measure for `FC(F)(F)C(F)(F)C(F)(F)C(F)(F)C(F)(F)C(F)(F)CCI`: “inactive”; for `NCCO`: “inactive”; for `CCc1c(C(=O)NN2CCCCC2)nn(-c2ccc(Cl)cc2Cl)c1-c1ccc(Br)cc1`: “inactive”.

A further assay concerns the target rabbit Imidazoline 2 Central (I2C), CKB (gene 100009085) (UniProt P00567). Put plainly: NVS_ENZ_rabI2C: NovaScreen (NVS) Enzymatic Assay for rabbit Imidazoline 2 Central (I2C) (AID 2283228). In a few lines:
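Rabbit brain membranes, cell-free; readout by filter-based scintillation counting 1.5 hours after dosing, loss of signal vs DMSO. Initial duplicate test at 25 uM, then concentration-response with 50 uM top concentration.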
On to `Oc1ccc2c(c1)OC[C@@H](N1CCC(O)(c3ccc(F)cc3)CC1)[C@H]2O`, for which the result was inactive. `CN1CCN(Cc2cc(-c3ccc4[nH]c(=O)oc4c3)co2)[C@@H](c2ccc(F)cc2)C1`: the AC50 is 22 µM (active).

On to `CCOc1ccc2c(c1)C(C)=CC(C)(C)N2`, for which the outcome was inactive. As to `Nc1ccccc1N`, the molecule was called inactive. Take `NC(=O)Cn1c(=O)cc(CCN2CCN(c3nccc4sccc34)CC2)c2ccc(F)cc21`: the result was inactive.

Regarding `O=C(N[C@@H](Cc1ccccc1)[C@@H](O)C(=O)N1C[C@@H](O)[C@@H](O)C1)c1cc2cc(Cl)ccc2[nH]1`, the molecule was called inactive. Same read-out and setting: in the case of `CCOC(=O)CCC(=O)OCC` it was “inactive”.
